This is one part of the list. Calls of active or inactive are those of the source. Unless noted, no stated cut-off is given here; in the data, active means activity above about 50%; inactive means the rest.
What was measured:
[1] = molecular target: Tumor necrosis factor receptor superfamily member 10B (Homo sapiens) (UniProt O14763); experiment: viability loss of caspase-8 NB7 cells with TRAIL – with/without TRAIL, luminescence panel, confirmation (AID 651596); settings: NB7 neuroblastoma + caspase-8, TRAIL sensitization, NB7 Caspase-8, with TRAIL, mean of runs, at 10 µM, stronger effect = higher value
Sequence of Tumor necrosis factor receptor superfamily member 10B (Homo sapiens) (O14763 whole entry, looked up): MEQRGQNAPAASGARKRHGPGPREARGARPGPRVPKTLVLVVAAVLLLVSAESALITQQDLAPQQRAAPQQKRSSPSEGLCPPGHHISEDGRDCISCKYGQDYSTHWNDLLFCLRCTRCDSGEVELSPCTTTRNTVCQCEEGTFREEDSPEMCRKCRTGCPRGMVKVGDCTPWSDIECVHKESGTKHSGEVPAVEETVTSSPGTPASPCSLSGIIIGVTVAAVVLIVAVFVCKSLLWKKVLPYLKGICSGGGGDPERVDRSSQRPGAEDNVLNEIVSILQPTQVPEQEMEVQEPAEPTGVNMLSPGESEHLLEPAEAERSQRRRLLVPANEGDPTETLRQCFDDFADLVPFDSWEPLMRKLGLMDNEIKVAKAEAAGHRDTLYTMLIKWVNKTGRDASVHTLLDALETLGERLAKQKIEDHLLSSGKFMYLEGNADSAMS

[2] = as above; settings: NB7 neuroblastoma + caspase-8, without TRAIL, NB7 Caspase-8, without TRAIL, mean of runs, at 10 µM
[3] = molecular target: Tumor necrosis factor receptor superfamily member 10B (Homo sapiens) (UniProt O14763); experiment: compound enhancement of TRAIL-induced cell killing – NB7 cells plus caspase-8, luminescence, panel, dose response (AID 652002); settings: NB7 neuroblastoma +caspase-8, TRAIL sensitization, luminescence viability, NB7+Caspase-8, with TRAIL, run 1; at 12.5 µM (top of the series)
[4] = molecular target: Tumor necrosis factor receptor superfamily member 10B (Homo sapiens) (UniProt O14763); experiment: as above; settings: NB7 neuroblastoma +caspase-8, TRAIL sensitization, luminescence viability, NB7+Caspase-8, with TRAIL, run 2; at 12.5 µM (top of the series)
[5] = as above; settings: NB7 neuroblastoma +caspase-8, no TRAIL, compound-alone cytotoxicity counter-screen, luminescence viability, NB7+Caspase-8, run 1; at 12.5 µM (top of the series) unless noted
[6] = as above; settings: NB7 neuroblastoma +caspase-8, no TRAIL, compound-alone cytotoxicity counter-screen, luminescence viability, NB7+Caspase-8, run 2; at 12.5 µM (top of the series) unless noted
[7] = molecular target: COP9 signalosome complex subunit 5 (Homo sapiens) (UniProt Q92905); experiment: blockers of CSN-driven cullin deneddylation – biochemical, fluorescence polarization, single concentration, SCF-Nedd8OG substrate, confirmation (AID 720654; in the data active means inhibition above about 50%;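 further: 0% = DMSO with enzyme and 100% = no enzyme wells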); settings: Csn5 deneddylation of SCF-Nedd8OG, 90 min, at 16.6 µM, stronger effect = higher value
Sequence of COP9 signalosome complex subunit 5 (Homo sapiens) (Q92905 whole entry, looked up, one chain of several): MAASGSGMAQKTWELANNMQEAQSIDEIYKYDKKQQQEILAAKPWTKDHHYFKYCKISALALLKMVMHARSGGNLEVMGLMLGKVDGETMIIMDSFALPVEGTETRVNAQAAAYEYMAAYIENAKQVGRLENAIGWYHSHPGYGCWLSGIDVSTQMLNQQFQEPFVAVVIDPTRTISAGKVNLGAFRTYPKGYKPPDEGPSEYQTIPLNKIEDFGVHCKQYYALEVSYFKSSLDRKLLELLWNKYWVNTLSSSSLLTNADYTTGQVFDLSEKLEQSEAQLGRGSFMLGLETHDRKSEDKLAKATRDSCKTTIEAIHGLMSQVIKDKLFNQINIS

[8] = molecular target: 72 kDa type IV collagenase (Homo sapiens) (UniProt P08253); experiment: human MMP-2 inhibitors, single-point check – biochemical, fluorescence, single concentration, counter-screen for CSN deneddylation inhibitor project, confirmation (AID 720655;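 active means corrected plate-normalized z-score of 5 or more, or -5 or less, or inhibition of 15% or more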;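 further: plate controls were DMSO wells with enzyme for no effect and buffer wells lacking MMP-2 for full effect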); settings: recombinant MMP-2, FRET substrate fluorescence, 60 min; at 16.6 µM
Sequence of 72 kDa type IV collagenase (Homo sapiens) (P08253 whole entry, looked up): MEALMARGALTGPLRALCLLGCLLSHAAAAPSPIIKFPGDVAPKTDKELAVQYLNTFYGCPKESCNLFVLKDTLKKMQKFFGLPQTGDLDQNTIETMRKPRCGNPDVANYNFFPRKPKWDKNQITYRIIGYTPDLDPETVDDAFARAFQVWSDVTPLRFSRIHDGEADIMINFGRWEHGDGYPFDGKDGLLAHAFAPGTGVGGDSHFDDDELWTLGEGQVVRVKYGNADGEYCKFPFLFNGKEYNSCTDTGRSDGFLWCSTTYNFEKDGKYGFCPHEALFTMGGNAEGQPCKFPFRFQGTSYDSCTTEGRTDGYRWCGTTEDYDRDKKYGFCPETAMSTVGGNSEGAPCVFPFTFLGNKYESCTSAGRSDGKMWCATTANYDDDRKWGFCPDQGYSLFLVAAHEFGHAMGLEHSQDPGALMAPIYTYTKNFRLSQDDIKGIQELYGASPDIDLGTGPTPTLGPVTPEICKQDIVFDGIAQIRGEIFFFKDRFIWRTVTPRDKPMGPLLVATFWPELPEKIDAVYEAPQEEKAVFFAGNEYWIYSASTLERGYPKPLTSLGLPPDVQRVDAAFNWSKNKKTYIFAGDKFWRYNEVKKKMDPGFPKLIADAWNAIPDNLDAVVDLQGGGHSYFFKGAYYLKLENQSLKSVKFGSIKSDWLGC

Prothrombin (Bos taurus) = Prothrombin (Bos taurus) (UniProt P00735); experiment: thrombin cleavage blockers, FP readout – biochemical, fluorescence polarization, single concentration, counter-screen for CSN deneddylation inhibitor project, confirmation (AID 720656;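 active means inhibition at or above a set limit, with a fluorescence interference ratio between 0.5 and a set maximum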); settings: bovine thrombin cleavage of Ub4-pepOG, at 16.6 µM, stronger effect = higher value
Sequence of Prothrombin (Bos taurus) (P00735 whole entry, looked up): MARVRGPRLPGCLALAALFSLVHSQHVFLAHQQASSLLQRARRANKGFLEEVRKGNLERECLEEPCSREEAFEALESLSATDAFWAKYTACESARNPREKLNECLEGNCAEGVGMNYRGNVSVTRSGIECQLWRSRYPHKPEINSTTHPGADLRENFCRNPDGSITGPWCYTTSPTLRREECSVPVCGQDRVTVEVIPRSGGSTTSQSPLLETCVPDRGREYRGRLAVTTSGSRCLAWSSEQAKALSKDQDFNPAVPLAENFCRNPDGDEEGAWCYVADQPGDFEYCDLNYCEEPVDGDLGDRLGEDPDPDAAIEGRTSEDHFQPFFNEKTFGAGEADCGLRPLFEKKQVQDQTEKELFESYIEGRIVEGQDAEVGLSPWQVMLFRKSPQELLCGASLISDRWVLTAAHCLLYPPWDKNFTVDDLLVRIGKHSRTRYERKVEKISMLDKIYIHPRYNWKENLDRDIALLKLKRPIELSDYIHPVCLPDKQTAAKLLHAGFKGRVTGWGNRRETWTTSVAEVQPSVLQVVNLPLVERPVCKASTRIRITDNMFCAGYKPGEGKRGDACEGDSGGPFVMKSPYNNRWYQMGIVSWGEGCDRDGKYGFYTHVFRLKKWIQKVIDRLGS

C=Cc1ccc(Cn2c(C)c(C(=O)NCc3cccc(C(F)(F)F)c3)sc2=O)cc1
activity [1]: 60.2%
activity [2]: 20.5%
activity, % sensitization [3]: -5.7%
activity, % sensitization [4]: -12.9%
activity, % sensitization [5]: 5.05%
activity, % sensitization [6]: 6.45%

Cc1onc(-c2c(Cl)cccc2Cl)c1C(=O)ONC(=O)c1ccccc1
activity [1]: 72.9%
activity [2]: 30.8%
activity, % sensitization [3]: 1.55%
activity, % sensitization [4]: -5.77%
activity, % sensitization [5]: -2.95%
activity, % sensitization [6]: -9.25%

CC(C)CCn1cnc2c([nH]c3cccc(Cl)c32)c1=O
activity [1]: 60.6%
activity [2]: 52.9%
activity, % sensitization [3]: -14.6%
activity, % sensitization [4]: -14%
activity, % sensitization [5]: -4.11%
activity, % sensitization [6]: 0.76%

O=C1Cc2c(-c3ccccc3)cc(-c3cccc(Cl)c3)nc2-c2ccccc2N1
activity [1]: 52.9%
activity [2]: 39.5%
activity, % sensitization [3]: -1.76%
activity, % sensitization [4]: -0.0597%
activity, % sensitization [5]: -14.1%
activity, % sensitization [6]: -20.4%

Cc1cc2nc(-c3ccc(SCC(=O)Nc4nccs4)nc3)[nH]c2cc1C
activity [1]: 58%
activity [2]: 46.6%
activity, % sensitization [3]: 5.16%
activity, % sensitization [4]: 48.9%
activity, % sensitization [5]: -17.8%
activity, % sensitization [6]: 0.327%

CN(C)CCCN(C(=O)c1ccc(C(=O)c2ccccc2)cc1)c1nc2ccc(F)cc2s1
activity [1]: 64.6%
activity [2]: 34.9%
activity, % sensitization [3]: 12.1%
activity, % sensitization [4]: 3.85%
activity, % sensitization [5]: 0.995%
activity, % sensitization [6]: 25.8%

COc1ccc(-c2cc(C(=O)OCC(=O)Nc3ccc4c(c3)OCO4)c3ccccc3n2)cc1
activity [1]: 54.6%
activity [2]: 48.5%
activity, % sensitization [3]: 31.3%
activity, % sensitization [4]: 43.9%
activity, % sensitization [5]: 34.3%
activity, % sensitization [6]: 46.2%

CCCCCCCn1c2c(c(=N)c3ccccc31)CCC2
activity [1]: 64.8%
activity [2]: 51.8%
activity, % sensitization [3]: 30.9%
activity, % sensitization [4]: 38.9%
activity, % sensitization [5]: 0.756%
activity, % sensitization [6]: 28%

C/C(=N\NC(=O)c1csc(C)c1C)c1ccco1
activity [1]: 46.9%
activity [2]: 40.4%
activity, % sensitization [3]: 34.8%
activity, % sensitization [4]: 13.8%
activity, % sensitization [5]: 22.5%
activity, % sensitization [6]: -4.13%

Cc1nc(Cl)c2oc3ccccc3c2n1
activity [1]: 84%
activity [2]: 31.1%
activity, % sensitization [3]: -4.95%
activity, % sensitization [4]: -0.917%
activity, % sensitization [5]: -7.33%
activity, % sensitization [6]: -8.16%

c1ccc(Nc2nnc(-c3cccnc3)s2)cc1
activity [1]: 57.6%
activity [2]: 40.5%
activity, % sensitization [3]: 46.2%
activity, % sensitization [4]: 42.2%
activity, % sensitization [5]: -5.23%
activity, % sensitization [6]: -13.3%

O=C(NC(=S)Nc1nc2c(s1)CCCC2)c1ccccc1
activity [1]: 69.8%
activity [2]: 47.3%
activity, % sensitization [3]: -8.98%
activity, % sensitization [4]: 47.5%
activity, % sensitization [5]: 2.65%
activity, % sensitization [6]: -0.817%

COC(=O)[C@]12CCCCC=C1N(Cc1cccc3ccccc13)C(=O)[C@H](CC(=O)NCc1ccc(OC)c(OC)c1)C2
activity [1]: 66.4%
activity [2]: 53%
activity, % sensitization [3]: 24.8%
activity, % sensitization [4]: 43%
activity, % sensitization [5]: 16.7%
activity, % sensitization [6]: 36.7%

Cc1cc(NC(=O)C2CCCC2)nc2c1c(=O)oc1ccccc12
activity [1]: 68.7%
activity [2]: 50.2%
activity, % sensitization [3]: 15%
activity, % sensitization [4]: -6.85%
activity, % sensitization [5]: 0.143%
activity, % sensitization [6]: 17.1%

c1ccc(-c2cnc(-c3ccccn3)nn2)cc1
activity [1]: 61.4%
activity [2]: 53.5%
activity, % sensitization [3]: 26.5%
activity, % sensitization [4]: 46.5%
activity, % sensitization [5]: 52.7%
activity, % sensitization [6]: 36.1%

Cc1ccc(NC(=O)c2cc3ccccc3o2)nc1
activity [1]: 58.9%
activity [2]: 49.5%
activity, % sensitization [3]: 32.6%
activity, % sensitization [4]: 41.2%
activity, % sensitization [5]: 43%
activity, % sensitization [6]: 41.7%

Cc1ccc(N=C/C(C(=O)C(F)(F)F)=C(\O)c2cccs2)cc1
activity [1]: 56.1%
activity [2]: 53.8%
activity, % sensitization [3]: 83.3%
activity, % sensitization [4]: 63.5%
activity, % sensitization [5]: -0.893%
activity, % sensitization [6]: 77.5%

Cc1nn(-c2ccccc2)c2nc(N)c(C#N)c(-c3ccc(F)cc3)c12
activity [1]: 61.9%
activity [2]: 46.8%
activity, % sensitization [3]: -8.21%
activity, % sensitization [4]: 4.3%
activity, % sensitization [5]: 6.23%
activity, % sensitization [6]: 37.2%

CCCCc1nc(NCCN)c(C#N)c2c1CSC(C)(C)C2
activity [1]: 72.5%
activity [2]: 53.7%
activity, % sensitization [3]: -8.34%
activity, % sensitization [4]: -1.9%
activity, % sensitization [5]: 3.06%
activity, % sensitization [6]: -6.28%

COc1cccc(N/C=C/C(=O)c2ccc(Cl)cc2)c1
activity [1]: 58%
activity [2]: 50%
activity, % sensitization [3]: 32%
activity, % sensitization [4]: 38.3%
activity, % sensitization [5]: 28.1%
activity, % sensitization [6]: 40.5%

COc1ccc(-c2nnc(SCC(=O)c3[nH]c(C)c(C(C)=O)c3C)o2)cc1
activity [1]: 54.1%
activity [2]: 53.9%
activity, % sensitization [3]: -37%
activity, % sensitization [4]: -7.9%
activity, % sensitization [5]: -20.2%
activity, % sensitization [6]: -16.4%

CC(C)C[C@H](NC(=O)c1nc[nH]c1C(=O)N[C@@H](CCCCNC(=O)OC(C)(C)C)C(=O)OC(C)(C)C)C(=O)OCc1ccccc1
activity [1]: 77.7%
activity [2]: 20.4%
activity, % sensitization [3]: -36.8%
activity, % sensitization [4]: -15.7%
activity, % sensitization [5]: -4.5%
activity, % sensitization [6]: -28.8%

O=C(Nc1ccc(C(=O)O)cc1)/C(=C\C=C\c1ccccc1)NC(=O)c1ccccc1Cl
activity [1]: 63.6%
activity [2]: 53.1%
activity, % sensitization [3]: 43.1%
activity, % sensitization [4]: 38.4%
activity, % sensitization [5]: 36.3%
activity, % sensitization [6]: 45.9%

CCOc1ccc2nc(NC(=O)c3cccc(-c4cc5ccccc5oc4=O)c3)sc2c1
activity [1]: 56.2%
activity [2]: 31.1%
activity, % sensitization [3]: -26.2%
activity, % sensitization [4]: -15.7%
activity, % sensitization [5]: -20.2%
activity, % sensitization [6]: -25.4%

Cc1ccc2oc(-c3cccc(N)c3)nc2c1
activity [1]: 60.5%
activity [2]: 46.2%
activity, % sensitization [3]: 45.8%
activity, % sensitization [4]: 58.3%
activity, % sensitization [5]: 53%
activity, % sensitization [6]: 34%

CCCCC1CCC(C(=O)N(CCC(C)C)c2c(N)n(CCCC)c(=O)[nH]c2=O)CC1 (centres undefined)
activity [1]: 90.3%
activity [2]: 39.2%
activity, % sensitization [3]: -14.2%
activity, % sensitization [4]: -10.1%
activity, % sensitization [5]: -5.24%
activity, % sensitization [6]: -5.58%

CC(C)(C)C1C/C(=C/c2ccco2)C(=O)/C(=C/c2ccco2)C1 (centres undefined)
inhibition [7]: 71.5% (active)
inhibition [8]: 1.32% (inactive)
inhibition (Prothrombin (Bos taurus)): 10.1% (inactive)

COCCCn1c(C(=O)Nc2ccc3c(c2)OCO3)cc2c(=O)n3cccc(C)c3nc21
activity [1]: 70.2%
activity [2]: 28.2%
activity, % sensitization [3]: -7.02%
activity, % sensitization [4]: -8.71%
activity, % sensitization [5]: -1.61%
activity, % sensitization [6]: -25.9%

CCOc1ccc(NC(=O)Nc2cccs2)cc1
activity [1]: 63.8%
activity [2]: 46.8%
activity, % sensitization [3]: 36.3%
activity, % sensitization [4]: 52.3%
activity, % sensitization [5]: 40.7%
activity, % sensitization [6]: 47.8%

Cc1ccc(-c2nn(-c3ccccc3)cc2/C=C2\SC(=S)N(CCCCCC(=O)O)C2=O)o1
inhibition [8]: -170% (active)
inhibition (Prothrombin (Bos taurus)): -24.4% (inactive)

Cc1cccc(CC(=O)Nc2cc(C)c3c(=O)oc4ccccc4c3n2)c1
activity [1]: 67.3%
activity [2]: 45.5%
activity, % sensitization [3]: -12.3%
activity, % sensitization [4]: -4.35%
activity, % sensitization [5]: -6.37%
activity, % sensitization [6]: 0.373%

Reference: PubChem BioAssay
